Assay outcomes: PubChem BioAssay, The Scripps Research Institute Molecular Screening Center
Hits are enriched below; roughly 4.8% of the tested compounds scored in any of these assays.
hgDAF-12 ag = agonists of H. glycines DAF-12 nuclear receptor | AID 687014 | actives 1.8% (n = 370,000) | activation, % at 6.8 µM | HEK293 GAL4-hgDAF12 UAS-luciferase reporter, agonist luminescence; normalized to butyrate control;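 active = activation above a cutoff set at the mean of all screened compounds plus 3 SD, cut at about 10% in these data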;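 note: 0% = DMSO wells and 100% = sodium butyrate wells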
SMARCA2 activ = SMARCA2 function activation, primary screen; MG213 cells, MMTV-luciferase reporter, dexamethasone, overnight; activation, % at 9.1 µM; actives 1% (n = 370,000); AID 652017; in the data active = activation above about 7.8%;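 note: 0% = vehicle wells and 100% = reference activator wells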
DAX1 inh-1 = inhibitors of DAX1 repression of SF-1 activated StAR promoter. AID 652010. inhibition, % at 6.8 µM. actives 1.1% (n = 370,000). HEK293T StAR-luciferase reporter, SF-1/DAX-1 repression relief;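 active = inhibition above the mean over all tested compounds plus 3 SD, cut at about 3.6% in these data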;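 note: 0% = DAX-1 cells with DMSO and 100% = cells lacking DAX-1 with DMSO; higher inhibition means more luminescence from relief of DAX-1 repression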
hcDAF-12 act = activators of H. contortus DAF-12 nuclear receptor; actives 1.4% (n = 370,000); HEK293 hcDAF-12 lit1-tk-luc reporter, luminescence; 0% DMSO, 100% Δ7-dafachronic acid; activation, % at 6.8 µM; AID 652067;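 active = activation above the mean of all tested compounds plus 3 SD, cut at about 5.5% in these data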;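 note: 100% = response to 3 µM Δ7-dafachronic acid high control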
ssDAF-12 act = S. stercoralis DAF-12 activation, primary screen; HEK293 ssDAF-12/GRIP1 lit1-tk-luc reporter, luminescence; % of 3 µM dafachronic acid response; activation, % at 6.8 µM; actives 1% (n = 370,000);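 active = activation above the mean over all tested compounds plus 3 SD, cut at about 0.9% in these data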;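 note: 0% = DMSO-only wells and 100% = 3 µM delta7-dafachronic acid wells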
DAX1 inh-2 = inhibits human nuclear receptor DAX1 | HEK293 Gal4-DAX1 luciferase reporter, luminescence | P51843 | AID 504766 | actives 0.99% (n = 340,000) | inhibition, % at 6.75 µM;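 active = inhibition above the mean over all tested compounds plus 3 SD, cut at about 4.2% in these data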;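 note: 0% = DAX1-transfected cells with DMSO and 100% = empty-vector control cells with DMSO; inhibition shows as a rise in luminescence from relieved DAX1 repression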
Target sequence (P51843 207-470 limits assumed): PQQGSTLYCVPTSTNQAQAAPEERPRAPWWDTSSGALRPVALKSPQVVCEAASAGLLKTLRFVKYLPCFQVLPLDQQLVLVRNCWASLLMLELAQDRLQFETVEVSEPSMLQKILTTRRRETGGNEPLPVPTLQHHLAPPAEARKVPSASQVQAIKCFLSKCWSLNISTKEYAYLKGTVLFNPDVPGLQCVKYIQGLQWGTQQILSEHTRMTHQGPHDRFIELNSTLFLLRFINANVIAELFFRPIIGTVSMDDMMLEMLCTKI
The depositor's hits bear a star; . = no result shown.

SMILES | hgDAF-12 ag | SMARCA2 activ | DAX1 inh-1 | hcDAF-12 act | ssDAF-12 act | DAX1 inh-2
C#Cc1cccc(NC(=O)c2ccc(Cl)cc2Cl)c1 | 12* | 1 | 2 | 4 | 0 | 2
O=C(Nc1nnc(-c2cccs2)o1)c1cccc(Oc2ccccc2)c1 | 1 | -2 | 0 | 2 | -2 | 1
CC(=O)Nc1cccc(-c2nc3ccccc3c(=O)o2)c1 | 1 | -1 | -1 | -1 | -1 | 0
O=C(c1cc(COc2ccc3c(c2)CCCC3)on1)N1CCCC1 | 10 | 7 | 4.0* | 4 | 1 | 4
O=C(Nc1cccc(-c2ccc(N3CCOCC3)nn2)c1)c1ccc(Cl)cc1 | 4 | 2 | 3 | 0 | -1 | 0
Cn1nc(C(=O)Nc2ccc3c(c2)OCCO3)cc1C(=O)O | . | . | . | . | . | 0
Cc1ccc(OCC(=O)O/N=C(\N)c2cccc([N+](=O)[O-])c2)cc1C | 3 | 1 | 0 | 6.0* | 0 | 2
CCOc1ncccc1C(=O)OCC(=O)c1ccccc1Br | -1 | 0 | 0 | -2 | 1.2* | 2
O=S(=O)(CCc1ccncc1)c1ccc(Cl)cc1 | -1 | 2 | 0 | 0 | -2 | 1
C[C@H](O)[C@@H]1CN2CCc3ccc(N4CCOCC4)cc3[C@@H]2C[C@@H]1N(C)C(=O)c1ccccc1F | 4 | 1 | -1 | -1 | -1 | .
NNC(=O)C(=O)NCCCN1CCOCC1 | -3 | -3 | 0 | 2 | -1 | 5.7*
CCOCCn1c(SCc2ccccc2)nc2c1c(=O)[nH]c(=O)n2C | -1 | -1 | 0 | -2 | -1 | -1
c1ccc(Cn2c(-c3ccco3)nc3nc4ccccc4nc32)cc1 | 7 | 6 | 2 | 1 | 0 | 2
Cc1occc1-c1nnc(-c2cc([N+](=O)[O-])cc([N+](=O)[O-])c2)o1 | 0 | -2 | -1 | 0 | -1 | .
O=C(Cn1cnc2ccccc2c1=O)N1CCN(S(=O)(=O)c2ccc(F)cc2)CC1 | -1 | -3 | 3.6* | 1 | -1 | 0
Clc1ccc(/C=C\c2nccc3c2[nH]c2ccccc23)cc1 | 9 | 0 | 1 | 5.7* | 0 | 1
COC(=O)[C@@]1(Cc2ccccc2)[C@H]2C(=O)N(C)C(=O)[C@H]2[C@H]2CN(C)C(=NCc3ccccc3)N21 | 2 | 2 | 1 | 1 | -1 | 0
CC1=CC(=O)Nc2ccccc2S1 | 11* | -2 | 1 | 5.7* | 1.1* | 3
O=C(Nc1ccc(NC(=O)c2ccc([N+](=O)[O-])o2)cc1Cl)c1ccco1 | 0 | 3 | -1 | 0 | -1 | -1
Cc1ccc(-c2[nH]c3ccccc3c2SCCNC(=O)c2cc3ccccc3oc2=O)cc1 | 3 | 1 | 0 | 6.5* | 0 | -1
Cc1cccc(Nc2nnc(SCC(=O)Nc3ccccc3[N+](=O)[O-])s2)c1 | 3 | -1 | 0 | 4 | 0 | 4.4*
CCN(CC)CCNC(=O)c1cc2c(=O)n(CC)c3ccccc3c2s1 | 0 | 5 | 1 | 2 | -1 | 1
CN(C)c1ccc(C(=O)/C=C/c2ccco2)cc1 | 13* | 4 | 2 | 6 | 0.9* | -1
CCOCCOC(=O)c1[nH]c2c(c1C)C(=O)CC(c1ccccc1)C2 (stereo not drawn) | -2 | 2 | 0 | 0 | -1 | -2
O=C(/C=C/Nc1ccc(S(=O)(=O)Nc2ncccn2)cc1)c1cccs1 | 8 | 5 | 1 | 4 | -1 | 5.7*
CCOC(=O)c1nnsc1Nc1ccc(C)c(C)c1 | 3 | 1 | 1 | 2 | 0 | 4.3*
O=C(NCCCN1CCCC1=O)c1cccc(S(=O)(=O)Nc2ccccc2Cl)c1 | -1 | -1 | -2 | 0 | -1 | -1
CCCN(CCC)CCNC(=O)c1cc2c(=O)n(CC)c3ccccc3c2s1 | -2 | 4 | 2 | 4 | 0 | 4.6*
CCOC(=O)c1sc(NC(=O)c2ccc3nc[nH]c3c2)nc1C | 4 | 2 | 0 | 0 | 0 | 0
